# According to the supplement of paper PMC8728848:
# Shown is part of a subset that was picked to be rich in the strongest signals.
# B1: ArathEULS3 (Arabidopsis thaliana), Q945P1 (protein)
# chain: MEHHHQHHRHHQRDDGEDDRQSFGVPPPHVDAPPQPHGLYQSQPHFDPYAPTPQAPAPYRSETQFEPHAPPPYRSEPYFETPAPPPSFGHVSHVGHQSPNESYPPEHHRYGGYQQPSNSLLESHGDHSGVTHVAHHSSNQPQSSSGVYHKPDENRLPDNLAGLAGRATVKVYSKAEPNYNLTIRDGKVILAPADPSDEAQHWYKDEKYSTKVKDADGHPCFALVNKATGEAMKHSVGATHPVHLIRYVPDKLDESVLWTESKDFGDGYRTIRMVNNTRLNVDAYHGDSKSGGVRDGTTIVLWDWNKGDNQLWKIFPFILEQKLISEEDLNSAVDHHHHHH
# Columns and labels:
# Test in all cases: glycan array binding signal (z-score within array); higher = stronger binding
# Settings in all cases: glycan notation: IUPAC condensed, linker removed
# [1] = biological target: Fuc(a1-2)Gal(b1-3)GlcNAc
# Method in brief: (§1)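 The Consortium for Functional Glycomics database supplied 3228 glycan arrays, of which those lacking an available protein sequence were dropped. The binding signal, a within-array Z-score, was averaged across arrays of the same protein sequence and across linkers. Negative scores can be read as non-binding.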
# [2] = biological target: Fuc(a1-2)Gal(b1-3)GlcNAc(b1-2)Man(a1-3)[Fuc(a1-2)Gal(b1-3)GlcNAc(b1-2)Man(a1-6)]Man(b1-4)GlcNAc(b1-4)[Fuc(a1-6)]GlcNAc
# Method in brief: as §1
# [3] = biological target: Fuc(a1-2)Gal(b1-4)GlcNAc(b1-2)[Fuc(a1-2)Gal(b1-4)GlcNAc(b1-4)]Man(a1-3)[Fuc(a1-2)Gal(b1-4)GlcNAc(b1-2)Man(a1-6)]Man(b1-4)GlcNAc(b1-4)GlcNAc
# Method in brief: as §1
# [4] = biological target: Fuc(a1-2)Gal(b1-4)[Fuc(a1-3)]GlcNAc(b1-2)Man(a1-3)[Fuc(a1-2)Gal(b1-4)[Fuc(a1-3)]GlcNAc(b1-2)Man(a1-6)]Man(b1-4)GlcNAc(b1-4)GlcNAc
# Method in brief: as §1
# [5] = biological target: Fuc(a1-2)Gal(b1-4)[Fuc(a1-3)]GlcNAc(b1-3)GalNAc
# Method in brief: as §1
# [6] = biological target: Fuc(a1-2)Gal6S(b1-3)GlcNAc
# Method in brief: as §1
# [7] = biological target: Fuc(a1-2)[Gal(a1-3)]Gal
# Method in brief: as §1
# [8] = biological target: Fuc(a1-2)[GalNAc(a1-3)]Gal(b1-4)GlcNAc
# Method in brief: as §1
# [9] = biological target: Fuc(a1-2)[GalNAc(a1-3)]Gal(b1-4)GlcNAc(b1-3)GalNAc
# Method in brief: as §1
# [10] = biological target: Fuc(a1-2)[GalNAc(a1-3)]Gal(b1-4)[Fuc(a1-3)]GlcNAc(b1-3)GalNAc
# Method in brief: as §1
# [11] = biological target: Gal(a1-3)Gal(b1-3)GlcNAc(b1-2)Man(a1-3)[Gal(a1-3)Gal(b1-3)GlcNAc(b1-2)Man(a1-6)]Man(b1-4)GlcNAc(b1-4)GlcNAc
# Method in brief: as §1
# [12] = biological target: Gal(a1-3)Gal(b1-3)[Fuc(a1-4)]GlcNAc(b1-2)Man(a1-3)[Gal(a1-3)Gal(b1-3)[Fuc(a1-4)]GlcNAc(b1-2)Man(a1-6)]Man(b1-4)GlcNAc(b1-4)GlcNAc
# Method in brief: as §1
# [13] = biological target: Gal(a1-4)Gal(b1-4)Glc
# Method in brief: as §1
# [14] = biological target: Gal(a1-6)Glc
# Method in brief: as §1
# [15] = biological target: Gal(b1-3)GlcNAc(a1-6)Gal(b1-4)GlcNAc
# Method in brief: as §1
# [16] = biological target: Gal(b1-4)GlcNAc(b1-2)Man(a1-6)Man(b1-4)GlcNAc(b1-4)GlcNAc
# Method in brief: as §1
# [17] = biological target: Gal(b1-4)GlcNAc(b1-2)[Gal(b1-4)GlcNAc(b1-4)]Man(a1-3)[GlcNAc(b1-4)][Gal(b1-4)GlcNAc(b1-2)[Gal(b1-4)GlcNAc(b1-6)]Man(a1-6)]Man(b1-4)GlcNAc(b1-4)GlcNAc
# Method in brief: as §1
# [18] = biological target: Gal(b1-4)GlcNAc(b1-2)[Gal(b1-4)GlcNAc(b1-6)]Man(a1-6)[Gal(b1-4)GlcNAc(b1-2)Man(a1-3)]Man(b1-4)GlcNAc(b1-4)[Fuc(a1-6)]GlcNAc
# Method in brief: as §1
# [19] = biological target: Gal3S(b1-3)GlcNAc
# Method in brief: as §1
# [20] = biological target: GalNAc(b1-3)GalNAc
# Method in brief: as §1
# [21] = biological target: GalNAc4S6S(b1-4)GlcNAc
# Method in brief: as §1
# [22] = biological target: GlcNAc(a1-4)Gal(b1-4)GlcNAc(b1-3)Gal(b1-4)Glc
# Method in brief: as §1
# [23] = biological target: GlcNAc(a1-4)Gal(b1-4)GlcNAc(b1-3)Gal(b1-4)GlcNAc(b1-3)Gal(b1-4)GlcNAc
# Method in brief: as §1
# [24] = biological target: GlcNAc(a1-4)Gal(b1-4)GlcNAc(b1-3)Gal(b1-4)[Fuc(a1-3)]GlcNAc(b1-3)Gal(b1-4)[Fuc(a1-3)]GlcNAc
# Method in brief: as §1
# [25] = biological target: GlcNAc(b1-3)Man
# Method in brief: as §1
# [26] = biological target: GlcNAc(b1-3)[GlcNAc(b1-6)]GalNAc
# Method in brief: as §1
# [27] = biological target: Man(a1-2)Man(a1-3)[Man(a1-2)Man(a1-6)]Man(a1-6)[Man(a1-2)Man(a1-2)Man(a1-3)]Man(b1-4)GlcNAc(b1-4)GlcNAc
# Method in brief: as §1
# [28] = biological target: Man(a1-3)[Man(a1-6)]Man
# Method in brief: as §1
# [29] = biological target: Man(a1-3)[Man(a1-6)]Man(a1-6)[Man(a1-3)]Man
# Method in brief: as §1
# [30] = biological target: Neu5Ac(a2-3)Gal(b1-3)[Fuc(a1-4)]GlcNAc
# Method in brief: as §1
# [31] = biological target: Neu5Ac(a2-3)Gal(b1-3)[Fuc(a1-4)]GlcNAc(b1-3)Gal(b1-3)[Fuc(a1-4)]GlcNAc
# Method in brief: as §1
# [32] = biological target: Neu5Ac(a2-3)Gal(b1-4)GlcNAc(b1-2)[Neu5Ac(a2-3)Gal(b1-4)GlcNAc(b1-6)]Man(a1-6)[Neu5Ac(a2-3)Gal(b1-4)GlcNAc(b1-2)Man(a1-3)]Man(b1-4)GlcNAc(b1-4)GlcNAc
# Method in brief: as §1
# [33] = biological target: Neu5Ac(a2-3)Gal(b1-4)GlcNAc(b1-3)Gal(b1-4)[Fuc(a1-3)]GlcNAc
# Method in brief: as §1
# [34] = biological target: Neu5Ac(a2-3)Gal(b1-4)GlcNAc(b1-3)GalNAc
# Method in brief: as §1
# [35] = biological target: Neu5Ac(a2-3)Gal(b1-4)GlcNAc(b1-6)GalNAc
# Method in brief: as §1
# [36] = biological target: Neu5Ac(a2-3)Gal(b1-4)GlcNAc6S
# Method in brief: as §1
# [37] = biological target: Neu5Ac(a2-3)Gal(b1-4)[Fuc(a1-3)]GlcNAc
# Method in brief: as §1
# [38] = biological target: Neu5Ac(a2-3)Gal(b1-4)[Fuc(a1-3)]GlcNAc(b1-3)GalNAc
# Method in brief: as §1
# [39] = biological target: Neu5Ac(a2-6)Gal(b1-4)GlcNAc
# Method in brief: as §1
# [40] = biological target: Neu5Ac(a2-6)Gal(b1-4)GlcNAc(b1-3)Gal(b1-3)GlcNAc
# Method in brief: as §1
# [41] = biological target: Neu5Ac(a2-6)Gal(b1-4)GlcNAc(b1-6)[Gal(b1-3)GlcNAc(b1-3)]Gal(b1-4)Glc
# Method in brief: as §1
# [42] = biological target: Neu5Ac(a2-6)GalNAc(b1-4)GlcNAc
# Method in brief: as §1
# [43] = biological target: Neu5Ac9Ac(a2-3)Gal(b1-4)GlcNAc
# Method in brief: as §1
binder,measurement,setting,value
B1,glycan array binding signal (z-score),[1],-0.25
same,glycan array binding signal (z-score),[2],0.265
same,glycan array binding signal (z-score),[3],0.36
same,glycan array binding signal (z-score),[4],1.64
same,glycan array binding signal (z-score),[5],11.8
same,glycan array binding signal (z-score),[6],-0.322
same,glycan array binding signal (z-score),[7],-0.303
same,glycan array binding signal (z-score),[8],-0.305
same,glycan array binding signal (z-score),[9],-0.012
same,glycan array binding signal (z-score),[10],7.35
same,glycan array binding signal (z-score),[11],4.38
same,glycan array binding signal (z-score),[12],0.898
same,glycan array binding signal (z-score),[13],-0.332
same,glycan array binding signal (z-score),[14],-0.342
same,glycan array binding signal (z-score),[15],-0.235
same,glycan array binding signal (z-score),[16],2.12
same,glycan array binding signal (z-score),[17],5.54
same,glycan array binding signal (z-score),[18],-0.026
same,glycan array binding signal (z-score),[19],-0.279
same,glycan array binding signal (z-score),[20],0.511
same,glycan array binding signal (z-score),[21],-0.105
same,glycan array binding signal (z-score),[22],-0.112
same,glycan array binding signal (z-score),[23],-0.273
same,glycan array binding signal (z-score),[24],3.11
same,glycan array binding signal (z-score),[25],-0.164
same,glycan array binding signal (z-score),[26],-0.203
same,glycan array binding signal (z-score),[27],-0.229
same,glycan array binding signal (z-score),[28],-0.26
same,glycan array binding signal (z-score),[29],-0.266
same,glycan array binding signal (z-score),[30],-0.211
same,glycan array binding signal (z-score),[31],-0.244
same,glycan array binding signal (z-score),[32],1.98
same,glycan array binding signal (z-score),[33],-0.229
same,glycan array binding signal (z-score),[34],-0.326
same,glycan array binding signal (z-score),[35],-0.302
same,glycan array binding signal (z-score),[36],-0.173
same,glycan array binding signal (z-score),[37],1.79
same,glycan array binding signal (z-score),[38],2
same,glycan array binding signal (z-score),[39],0.011
same,glycan array binding signal (z-score),[40],-0.157
same,glycan array binding signal (z-score),[41],-0.239
same,glycan array binding signal (z-score),[42],-0.302
same,glycan array binding signal (z-score),[43],-0.232
